Results as given in PubChem BioAssay AID2358 (The Scripps Research Institute Molecular Screening Center, 2010).
The campaign covered roughly 1,900 compounds. About 1,000 (53%) were called active. The set was probably picked from earlier hits. The list is a sample of the results. Unmarked numbers belong to inactive results.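 Rule for the calls: active = mean PP1 inhibition above a set limit taken from the earlier primary screen (cut at about 15% in these data); inactive = the rest.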

target: Serine/threonine-protein phosphatase PP1-alpha catalytic subunit (Homo sapiens) (UniProt P62136); assay: PP1 phosphatase inhibitors, confirmation, biochemical, fluorescence, OMFP substrate, triplicate (AID 2358); conditions: purified PP1alpha, at 6.7 µM, active compounds read high
Sequence (P62136 whole entry, looked up): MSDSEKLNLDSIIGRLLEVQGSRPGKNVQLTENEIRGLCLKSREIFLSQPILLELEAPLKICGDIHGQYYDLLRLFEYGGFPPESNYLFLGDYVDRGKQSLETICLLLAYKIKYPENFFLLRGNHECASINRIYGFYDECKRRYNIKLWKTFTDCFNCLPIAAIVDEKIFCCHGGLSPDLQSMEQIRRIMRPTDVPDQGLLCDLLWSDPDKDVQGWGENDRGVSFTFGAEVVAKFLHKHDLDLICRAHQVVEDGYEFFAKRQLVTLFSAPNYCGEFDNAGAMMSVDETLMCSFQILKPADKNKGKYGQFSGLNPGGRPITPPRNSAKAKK

SMILES	inhibition
Cc1ccc(Nc2nc(CSc3nnnn3-c3ccccc3)cc(=O)[nH]2)cc1	26% (active)
Oc1c(CN2CCN(c3ccc(F)cc3)CC2)cc(Cl)c2cccnc12	39.1% (active)
Oc1c(Cl)cc(Cl)c(Cl)c1Cc1c(O)c(Cl)cc(Cl)c1Cl	22.2% (active)
Cc1cccc(OCC(O)Cn2c(=N)n(CCN3CCOCC3)c3ccccc32)c1 (stereo not given)	-3.3%
C=CCn1c(=S)[nH]c2scc(-c3ccco3)c2c1=O	7.08%
Cc1ccc(NS(=O)(=O)c2ccc(N/N=C/c3ccccc3OCC(=O)O)c([N+](=O)[O-])c2)c(C)c1	16% (active)
Cc1ccc(C)c(Cn2nnc3c(=O)[nH]c(C(=O)Nc4ccc(F)cc4)nc32)c1	20.8% (active)
Cc1ccc(CSCC2Nc3ccc(C(=O)N4CCN(c5ccc(F)cc5)CC4)cc3NC2=O)cc1 (stereo not given)	22.6% (active)
NC(N)=N/N=C/c1ccc(OCc2ccc(Cl)cc2Cl)cc1	17.3% (active)
CN1CCN(CCCNC(=O)c2ccc(/C=C3\Oc4ccccc4N(Cc4ccc(Cl)cc4)C3=O)cc2)CC1	6.35%
Cc1ccc(N2C(=O)C3N=NN(CC(=O)N4N=C(c5cccc6ccccc56)CC4c4ccccc4)C3C2=O)cc1 (stereo not given)	12.9%
Cc1ccc(Cn2nnc3c(=O)[nH]c(C4CCN(S(=O)(=O)/C=C/c5ccccc5)CC4)nc32)cc1	20.5% (active)
C=C1c2c(Cl)ccc(O)c2C(O)=C2C(=O)[C@]3(O)C(O)=C(C(N)=O)C(=O)[C@@H](N(C)C)[C@@H]3[C@@H](O)C12 (stereo not given in full)	7.26%
Cc1ccc(-c2cc(C(=O)N/N=C/C=C/c3ccco3)c3ccccc3n2)cc1C	9.2%
COc1ccc(NC(=O)C2C3CCC(O3)C2C(=O)O)cc1OC (stereo not given)	18.6% (active)
Cc1ccc2nc(N3C(=O)C(O)=C(C(=O)c4ccco4)C3c3cccc(O)c3)sc2c1 (stereo not given)	20.8% (active)
Oc1c(C(c2ccccn2)N2CCOCC2)ccc2cccnc12 (stereo not given)	69.3% (active)
Clc1ccc2c(c1)C1=C(C(c3ccncc3)O2)C(c2ccc(Br)cc2)n2ncnc2N1 (stereo not given)	18.4% (active)
C=CCN(CC=C)S(=O)(=O)c1ccc(C(=O)Nc2nc3c(s2)CCc2ccccc2-3)cc1	27.9% (active)
CCC(=C/c1sc2ccc3ccccc3c2[n+]1C)/C=C1\Sc2ccc3ccccc3c2N1C	62.5% (active)
O=C(Nc1ccc(S(=O)(=O)Nc2nccs2)cc1)c1cc(-c2ccncc2)nc2ccccc12	12.1%
COc1cc(C2C(C(=O)c3ccc(C)o3)=C(O)C(=O)N2CCc2ccccc2)ccc1O (stereo not given)	27.1% (active)
CN(C(=O)CN(CCO)CC(=O)N(C)C(C)(C)Cc1ccccc1)C(C)(C)Cc1ccccc1	-9.33%

SMILES	inhibition
Cc1cc(-c2csc(N)n2)c(C)n1-c1ccccc1	10.2%
O=[N+]([O-])c1ccccc1/C=N/n1c(COc2ccccc2)n[nH]c1=S	-1.61%
C#CCOCCOCCOCCNc1nc(N2CCN(C(=O)CCCCCCCCCCNC(=O)[C@H](CCCCN)n3cc(C)nn3)CC2)nc(N2CCN(C(=O)CCCCCCCCCCNC(=O)[C@H](CO)n3cc(CCCSC)nn3)CC2)n1	41.8% (active)
O=[N+]([O-])/C=C/c1ccc2c(ccn2Cc2ccccc2)c1	13.8%
CCNS(=O)(=O)c1ccc(NC(=O)Nc2cccc(C(F)(F)F)c2)cc1	4.33%
COc1cccc(/C=N/NC(=O)c2[nH]nc3c2CCc2ccccc2-3)c1O	36% (active)
CC(C)OC(=O)c1cc(NC(=O)C2C3CCC(O3)C2C(=O)O)cc(C(=O)OC(C)C)c1 (stereo not given)	5%
O=C(Nc1cccc(-c2nc3ccccc3[nH]2)c1)c1ccc(C(=O)Nc2cccc(-c3nc4ccccc4[nH]3)c2)cc1	2.51%
O=C(Nc1nc(-c2ccco2)c(-c2ccco2)s1)c1ccco1	2.84%
COc1ccc(C2C(C(C)=O)=C(O)C(=O)N2CCc2c[nH]c3ccccc23)cc1 (stereo not given)	11.8%
O=C1C(=O)N(CC2COc3ccccc3O2)c2ccccc21 (stereo not given)	1.9%
COc1ccc(-c2nn(-c3ccccc3)cc2/C=C\C(=O)Nc2ccc(C(=O)O)cc2)cc1	11%
OCCNc1nc(Nc2ccc(Cl)c(Cl)c2)nc2ccccc12	-0.84%
COc1ccccc1NC(=O)CSc1nc2sc3c(c2c(=O)n1-c1ccccc1)CCN(C)C3	10.6%
C/C(=N\c1nc2ccccc2n1C)c1cc(Cl)ccc1O	-7.49%
Cc1ccc(S(=O)(=O)N2[C@@H](c3cccc(Cl)c3)C(C(=O)O)=CC[C@H]2c2ccc(Cl)c(Cl)c2)cc1	18.2% (active)
Cc1ccc(-c2nn(-c3ccccc3)cc2/C=C2\SC(=S)N(CCCCCC(=O)O)C2=O)o1	19.6% (active)
Cc1cc(N2C(=O)C(O)=C(C(=O)c3ccc(C)o3)C2c2ccc(OCc3ccccc3)cc2)no1 (stereo not given)	32.6% (active)
CCn1c(SCC(=O)Nc2cc(C)ccc2C)nnc1-c1cnccn1	-2.85%
COCCN(CCOC)S(=O)(=O)c1ccc(C(=O)Nc2nc3c(s2)CCc2ccccc2-3)cc1	34.5% (active)
COc1ccccc1/C=N\Nc1cc(C)nc(-n2nc(C)cc2C)n1	44.3% (active)
CCCCCCCCCCOC(=O)Cn1c(COc2cccc(OC)c2)[n+](C)c2ccccc21	8.62%
O=C(/C=C/c1ccc(F)cc1)NC(=S)NNC(=O)c1cccnc1	14.7%

SMILES	inhibition
COc1ccc(-c2nn(-c3ccccc3)cc2/C=C2/SC(=S)N(CCCC(=O)O)C2=O)c(C)c1	29.4% (active)
Clc1ccc(-n2nnnc2-c2cnc(-c3ccccn3)nc2-c2cccs2)cc1	64.5% (active)
O=C(COC(=O)c1ccc(Oc2ccccc2)cc1)Nc1nnc(-c2ccccc2)o1	16.8% (active)
O=C(N/N=C/c1cc([N+](=O)[O-])ccc1O)/C(=C\c1cccs1)NC(=O)c1ccccc1	30.9% (active)
Cc1nc2c(C(=O)NCc3ccc4c(c3)OCO4)c[nH]n2c(=O)c1Cc1ccccc1F	32.2% (active)
O=C(CSc1nnc(C2CC2)n1Cc1ccccc1)Nc1cccnc1Cl	-0.54%
CN(C(=O)COC(=O)c1cc(-c2ccco2)nc2ccccc12)C1CCS(=O)(=O)C1 (stereo not given)	20.3% (active)
Cc1ccc2cc(CCNC(=O)c3c(-c4ccccc4Cl)noc3C)c(=O)[nH]c2c1	-1.41%
COc1cnc(-c2ccccn2)nc1Oc1ccc(C(C)(C)C)cc1	32.3% (active)
CC1CCCCN1S(=O)(=O)c1ccc(C(=O)Nc2nnc(-c3cccs3)o2)cc1 (stereo not given)	23.2% (active)
C/C(CC(O)(/C=N/O)c1ccccc1)=N\O (stereo not given)	-3.06%
OCCCN1c2ccccc2Nc2nnc(-c3ccccc3)cc21	27.3% (active)
O=C1c2cccc(OCC(=O)N3N=C(c4cccs4)CC3c3ccc(F)cc3)c2CCN1Cc1ccccc1 (stereo not given)	13.1%
CSc1ccc(/C=N\NC(=O)COc2ccc(Cl)cc2Br)cc1	-1.13%
CCCCn1c(SCc2ncc(-c3ccccc3)o2)nc2cc(S(N)(=O)=O)ccc21	11%
CS(=O)(=O)c1ccc2c(c1)SC1=NC(=O)/C(=C/c3ccco3)C(=N)N12	7.76%
CCOc1ccc(/C=C/C(=O)OCC(=O)c2ccccc2OC)cc1OC	0.75%
CC(C)(C)Nc1nc(-c2ccccn2)nc2ccccc12	7.11%
CC(=O)c1ccc(N2CCN(S(=O)(=O)c3ccc4c(c3)CC(=O)N4C)CC2)cc1	7.42%
CCCc1ccc(OCC(=O)NNC(=S)NC(=O)c2ccco2)cc1	14.1%
Cc1cc(N/N=C\c2ccc(Br)cc2)nc(-n2nc(C)cc2C)n1	21.7% (active)
N=c1n(Cc2ccc(Cl)cc2)c2ccccc2n1CC(O)c1ccco1 (stereo not given)	-2.68%
COC(=O)Cc1cc(=O)n(-c2nc3ccccc3s2)[nH]1	0.62%

SMILES	inhibition
O=C(N=C1SC2CS(=O)(=O)CC2N1c1cc(Cl)ccc1Cl)C1CC1 (stereo not given)	-1.43%
N#Cc1c(-c2ccccc2)nc(SCc2cccc(C(F)(F)F)c2)[nH]c1=O	14.1%
C#CCOCCOCCOCCNc1nc(N2CCN(C(=O)CCCCCCCCCCNC(=O)[C@H]([C@@H](C)CC)n3cc(CCCCN=C(N)N)nn3)CC2)nc(N2CCN(C(=O)CCCCCCCCCCNC(=O)[C@H](CO)n3cc(CCCSC)nn3)CC2)n1	42.5% (active)
CCCOc1ccc(C2C(C(=O)c3ccc(C)o3)=C(O)C(=O)N2CCCn2ccnc2)cc1 (stereo not given)	37.2% (active)
Oc1ccc(C2Nc3cccc4cccc(c34)N2)cc1	0.4%
Cc1ccc(-c2cc(C(=O)Nc3nn[nH]n3)c3ccccc3n2)c(C)c1	0.22%
Cc1nc(/N=C(\N)NC(=O)NC2CCCCC2)nc2ccccc12	26.9% (active)
CCCCCCCCCCOC(=O)Cn1c(COc2ccc(C)cc2)[n+](C)c2ccccc21	12.8%
O=C(Nc1nnc(-c2ccccc2)o1)c1cc(-c2cccs2)nc2ccccc12	28.1% (active)
Cc1cc(Nc2ccccc2)n(C(=O)c2ccc(N)cc2)n1	2.75%
c1ccc(-c2nccc(-c3ccc(-n4cnc5ccccc54)cc3)n2)nc1	65.5% (active)
Cc1ccccc1S(=O)(=O)N1[C@@H](c2cccc(Cl)c2)C(C(=O)O)=CC[C@H]1c1ccc(Cl)cc1	15.6% (active)
Nc1ccc2nc3c(=O)[nH]c(=S)[nH]c3nc2c1	34% (active)
CCOc1ccc(NC(=O)c2ccc(NC(=O)COC(=O)c3ccc(NC(=O)CC#N)cc3)cc2)cc1	47.8% (active)
Cc1ccc(-n2nc3ccc(NC(=O)/C=C/c4ccco4)cc3n2)cc1C	14.7%
Cc1ccc(NC(=O)COc2ccc(/C=C3/NC(=O)NC3=O)cc2)cc1	16.6% (active)
C=CCn1c(=NC(=O)c2ccc(S(=O)(=O)N3CCCC3)cc2)sc2cc(NC(C)=O)ccc21	23.1% (active)
COCCCNC(=O)C1CC(=O)N(c2ccc(C)cc2)C1 (stereo not given)	-1.39%
O=C1C2N=NN(CC(=O)N3N=C(c4cccc5ccccc45)CC3c3ccccc3)C2C(=O)N1c1ccccc1 (stereo not given)	24.2% (active)
C#CCOCCOCCOCCNc1nc(N2CCN(C(=O)CCCCCCCCCCNC(=O)Cn3cc(CCCCCN)nn3)CC2)nc(N2CCN(C(=O)CCCCCCCCCCNC(=O)[C@H](CO)n3cc(CCCSC)nn3)CC2)n1	50.9% (active)
Cc1ccc(OCC(=O)Nc2ccc(-c3nnc(-c4ccco4)o3)cc2)cc1	25.6% (active)
